Rows were chosen to be rich in hits. Some 21% of all compounds tested hit in one or more screens of this group.
HCV inh: blocks hepatitis C virus; Huh7.5.1 HCVcc-Cre infection, luciferase reporter, 44 h; Potency, µM (highest dose often 41.8 µM), without a hit: at the highest dose activity change, negative = inhibition, actives largely listed as inhibitors; 340,000 compounds, 3.4% hits; further: potency means the concentration at half of the fitted maximal effect; on the % scale 0 is the no-effect control and ±100 the full control effect
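1,000 cells/well; 4 h culture; + compound; + HCVcc-Cre (~0.5 moi); 44 h; luciferase substrate, RT 15 min; read 15 sec.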
Pf growth 48h: P. falciparum growth inhibition at 48 hours (one generation). P. falciparum luciferase growth in erythrocytes, 48 h. Potency, µM (highest dose often 28.7 µM), inactives show at the highest dose activity change, negative = inhibition, usual class: inhibitors. 310,000 compounds, 5.9% hits; further: potency means the concentration at half of the fitted maximal effect; on the % scale 0 is the no-effect control and ±100 the full control effect
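In quantitative HTS format, infected erythrocytes bearing luciferase-reporter parasites were treated for a single generation at 37 C. Luminescence after adding detection reagent served as the growth measure.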
Shiga toxin inh: blocks Shiga toxin action in Vero cells; Vero cells, Shiga toxin protein synthesis inhibition reporter; inhibition, % at 38.7 µM; 290,000 compounds, 9.2% hits; in the data active means inhibition mostly above about 28%, no sharp cut-off; inactive means mostly below about 43%; further: 0% is about no effect
HCMV inh: inhibitors of human cytomegalovirus | HFF cells, HCMV-luciferase reporter, 72 h; active compounds read low | activity change, negative = inhibition, % at 57.5 µM | 410,000 compounds, 4.5% hits; in the data active means activity change below about -60%; inconclusive means no clear call, values can overlap the other calls; inactive means above about -39%; further: on the % scale 0 is the no-effect control and ±100 the full control effect
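After 16 h attachment at 37C, HFF cells received test compound and HCMV-luciferase (1 PFU/cell); reporter luminescence read 72 h later, data normalized against buffer-only and known inhibitor Salinomycin.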
Pf growth 96h: P. falciparum growth inhibition at 96 hours; P. falciparum luciferase reporter growth, 96 h; Potency, µM (doses to about 28.7 µM), for the others: at the highest dose activity change, negative = inhibition, most hits filed as inhibitors; 320,000 compounds, 6.9% hits; AID 504834; further: potency means the concentration at half of the fitted maximal effect; on the % scale 0 is the no-effect control and ±100 the full control effect
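Luminescence readout: decreased luciferase signal marks inhibited growth of reporter-expressing P. falciparum in infected red cells (2% hematocrit, 0.05% parasitemia final), exposed to compound two generations (96 h, 37 C, 5% CO2).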
CHX counter: counter-screen for Shiga toxin inhibitors: cycloheximide protein synthesis inhibition. cell reporter, cycloheximide protein synthesis inhibition counterscreen. max response, %. 300,000 compounds, 12% hits. AID 2314; in the data active means max response mostly above about 13%, no sharp cut-off; inactive means mostly below about 14%; further: read at 38.3 µM for the half of the compounds with a filed dose; 0% is about no effect
* marks the source's active call; other numbers are inactive results; u = inconclusive; x = not tested or not shown; ! = repeats disagree; [ ] = remark or other dose. Unless noted, the call rests on the fitted dose curve; in most records, active means well fitted inhibition curve with a large enough effect; inconclusive means small, poorly fitted or top-dose-only effect, or another doubt; inactive means no such curve, though single readings can be large or run the other way.

SMILES | HCV inh | Pf growth 48h | Shiga toxin inh | HCMV inh | Pf growth 96h | CHX counter
O=C(C1CCC(CNS(=O)(=O)c2cccc3cccnc23)CC1)N1CCc2ccccc21 (stereo unspecified) | u | x | 3 | -61* | u | -7
Cc1ccn2c(-c3csc(NCc4ccco4)n3)c(C)nc2c1 | u | 12µM* | 55 | -68* | -5% | 2
CC(C)(C)C(=O)/C=C(N)/C=C/c1ccccc1 | -4% | -67% | 35 | 8 | 108% | 28*
COc1ccc(CCN(C(=O)C(F)(F)F)C(C(=O)NC2CCCCC2)c2cccs2)cc1 (stereo unspecified) | u | 9.3µM* | -6 | u | u | -2
COc1ccc(OC)c(NS(=O)(=O)c2ccc3[nH]c(=O)[nH]c3c2)c1 | x | x | x | -102* | x | x
O=C(Nc1ccc(Oc2ccc3c(c2)C(=O)N(c2ccc(O)cc2)C3=O)cc1)c1cccs1 | -13% | 26% | -10 | -78* | u | -2
COc1ccc(Cl)cc1NC(=O)CSc1nc2ccccc2nc1N1CCCCC1 | x | x | x | 29 | x | x
CCN(CC)S(=O)(=O)c1ccc(N2CCOCC2)c(NC(=O)c2cccc3ccccc23)c1 | 3% | u | -5 | -23 | u | -4
CCC(C(=O)NC1CCCCC1)n1c(SCc2cccc(C)c2)nc2ccncc21 (stereo unspecified) | u | -8% | 21 | 29 | -24% | 26*
COc1cccc(OC)c1-c1nn2c(-c3ccccc3Cl)nnc2s1 | -26% | x | 25 | 48 | u | -2
COc1ccc(NC(=O)CN(C)S(=O)(=O)c2ccc(C(=O)N3CCOCC3)s2)cc1 | x | x | x | -5 | x | x
CC[C@]1(C(=O)OC)[C@H]2C(=O)N(Cc3ccccc3)C(=O)[C@H]2[C@H]2CN(C)C(=NC)N21 | 0%[8.37 µM] | x | x | x | x | x
Cc1ccc(S(=O)(=O)C(c2ccccc2)c2c(C)noc2C)cc1 (stereo unspecified) | -6% | -8% | 2 | -72* | -24% | -3
C/C(CC(=O)Nc1ccc(N(C)C)cc1)=N\NC(=O)c1ccncc1 | -1% | -1% | 28 | -32 | 7% | 17
COc1ccccc1C1CC(=O)Nc2cc3c(cc21)OCCO3 (stereo unspecified) | u | -15% | -37 | -85* | 44% | -4
COc1ccc(S(=O)(=O)N2CCC(C(=O)Nc3cccc(C(C)=O)c3)CC2)cc1 | -3% | 12µM* | -3 | 2 | u | 1
COc1ccc(C(=O)C(CCC(CNC(C)(C)C)C(=O)c2ccc(OC)cc2)CNC(C)(C)C)cc1 (stereo unspecified) | u | 7.4µM* | -13 | -98* | u | -5
C=CCn1c(SCc2ccc(F)cc2)nnc1-c1sc2nc(C)cc(C)c2c1N | -3% | 12% | -2 | -24 | u | -1
NC(=O)Cc1nc(-c2ccc(Br)cc2)cs1 | 4% | 29% | 37* | -27 | 10% | 21
NNC(=O)c1ccc(COc2ccc3c(c2)CCC3)o1 | 0% | -3% | 39 | 35 | u | 16
O=S1(=O)CC(N2CCCC2)CN1Cc1cn(Cc2ccc(C(F)(F)F)cc2)nn1 (stereo unspecified) | x | x | x | -10 | x | x
O=C(O)c1ccccc1Nc1ccc(OC(F)F)cc1 | 17% | 2% | 43* | u | 43% | 35*
CCOC(=O)CSc1nc2sc3c(c2c(=O)n1Cc1ccccc1)CC(C)CC3 (stereo unspecified) | x | x | x | 11 | x | x
CCOc1ccccc1C(=O)Nc1cc(C(=O)NCCc2ccccc2)ccc1Cl | 2.5µM* | u | 7 | -10 | u | 7
COc1ccc(-c2nn(-c3ccccc3)cc2C(=O)NCC(c2cccs2)N2CCOCC2)cc1 (stereo unspecified) | u | 13µM* | x | -38 | u | x
SMILES | HCV inh | Pf growth 48h | Shiga toxin inh | HCMV inh | Pf growth 96h | CHX counter
Cc1ccc(-c2cc(C(=O)N/N=C/c3c[nH]c4ccccc34)[nH]n2)cc1 | u | -3% | 51* | -20 | -12% | 47*
CC(=O)c1cnn(-c2nc3c(C)cccc3s2)c1C | 4% | x | 18 | -99* | 14% | 12
O=C(Nc1ccccc1)c1cnc2n(c1=O)CCS2 | 16% | 94% | 47 | 146 | 141% | 15
CCCCOc1ccc(C(=O)N2CCCC2)cc1 | 1% | 106% | 103* | 110 | x | 36*
Cc1noc(C)c1COc1ccccc1C(=O)NCc1ccccc1Cl | -12% | u | x | -37 | 5.2µM* | x
COc1ccc(C(=O)Nc2cc(C)on2)cc1OC | -15% | 24% | 5 | 13 | 104% | 1
CSc1ccccc1OCc1cc(C(=O)NCCC2CCCCO2)no1 (stereo unspecified) | -29% | -7% | 45* | -15 | u | 33*
CCS(=O)(=O)c1ccc2oc(SCC(=O)NCCC3=CCCCC3)nc2c1 | 3% | u | 19 | -103* | x | -1
Cn1c(N2CCN(c3ccccn3)CC2)nc2c1c(=O)n(Cc1ccc(Cl)cc1)c(=O)n2C | 15% | 12µM* | -6 | -84* | x | -1
CCn1c(SCC(=O)N2CCCCCC2)nc2ccccc2c1=O | -16% | u | -4 | -28 | u | -2
COc1cccc(CNC(=O)CCC2CCCN(C(=O)C3=CC(=O)CC(C)(C)O3)C2)c1 (stereo unspecified) | -2% | -9% | -4 | 20 | u | 1
Cc1ccc(NC(=O)CN2C(=O)CCSc3ccccc32)c(C)c1 | x | x | x | 9 | x | x
CCn1nnnc1SCC(=O)N1CCc2ccccc21 | -1% | x | x | 45 | x | x
Cc1ccc2nc(-c3ccc(O)cc3)c(Nc3ccc4c(c3)OCCO4)n2c1 | -26% | x | 1 | 60 | u | -3
COc1ccc2c(c1)c(C(=O)N/N=C/c1ccc(Cl)cc1)c(C)n2C | u | u | 9 | u | u | 7
CCOc1ccc(-n2nc(C(=O)N3CCN(CC)CC3)c3ccccc3c2=O)cc1 | 7% | 4.1µM* | 0 | 23 | u | 0
Cc1cc2c(NC(=O)Nc3ccc(C(F)(F)F)cc3)cccc2nn1 | 1% | 10µM* | 5 | 0 | 9.3µM* | 2
O=c1nc2c(O)cccn2c2c1c(=O)[nH]c1ccccc12 | 13% | 0% | -8 | 45 | 51% | 1
COCCn1c(SCC(=O)c2ccccc2)nc2c(c1=O)SC(C)C2 (stereo unspecified) | -27% | -9% | 1 | -28 | 10% | 10
CCOc1ccccc1NC(=O)CSc1c(C)cnc2c1c(=O)n(C)c(=O)n2C | x | x | x | -7 | x | x
CCc1c(C)sc(NC(=O)c2cc3nc(-c4ccc(OC)cc4)cc(C(F)(F)F)n3n2)c1C(=O)OC | x | x | x | 16 | x | x
Cc1cc(NC(=O)CSc2nc3c([nH]c4ccccc43)c(=O)n2-c2ccc(Cl)cc2)no1 | x | x | x | 32 | x | x

Compound activity from PubChem BioAssay.
